Legend:
Experiment in all cases: HT-SELEX; 20 mM HEPES pH 7, 140 mM KCl, 5 mM NaCl, 1 mM K2HPO4, 2 mM MgSO4, 100 uM EGTA, ZnSO4, 0.1% Tween20; room temperature, 1 h; high values mean tight binding
Settings in all cases: protein: ivt; tags: eGFP (N-terminal); dsDNA, one strand shown
ZNF721 full-length = ZNF721 full-length (Homo sapiens, UniProt Q8TF20-2 1-923)
Outline: (§1)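 Full-length or DNA-binding-domain forms of a tagged transcription factor were produced in HEK293 lysate or cell-free extract and immobilised on beads. Incubation with a randomized 40-base DNA library ran for 1 h at room temperature in HEPES/KCl low-stringency buffer with Tween20, after which bound DNA was washed, heat-eluted, PCR-amplified over successive cycles and Illumina-sequenced. Binding strength is given as the relative k-mer count in selected reads, higher for tighter binding.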

ZNF721 DBD1 = ZNF721 DBD1 (Homo sapiens, UniProt Q8TF20-2 29-461)
Sequence of ZNF721 DBD1 (Q8TF20 17-449): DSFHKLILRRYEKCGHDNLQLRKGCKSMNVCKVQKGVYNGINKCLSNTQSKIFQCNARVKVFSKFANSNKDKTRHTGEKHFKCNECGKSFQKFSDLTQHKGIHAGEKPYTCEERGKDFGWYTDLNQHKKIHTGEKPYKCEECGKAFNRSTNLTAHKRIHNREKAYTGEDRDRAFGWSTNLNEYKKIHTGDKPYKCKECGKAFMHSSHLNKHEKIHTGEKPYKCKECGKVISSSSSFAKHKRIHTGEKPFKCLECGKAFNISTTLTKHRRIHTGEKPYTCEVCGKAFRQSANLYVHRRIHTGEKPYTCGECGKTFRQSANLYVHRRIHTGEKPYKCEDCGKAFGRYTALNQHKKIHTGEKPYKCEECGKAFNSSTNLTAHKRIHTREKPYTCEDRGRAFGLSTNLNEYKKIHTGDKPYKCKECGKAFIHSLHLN
Outline: as §1

ZNF721 DBD2 = ZNF721 DBD2 (Homo sapiens, UniProt Q8TF20-2 395-923)
Sequence of ZNF721 DBD2 (Q8TF20 383-911): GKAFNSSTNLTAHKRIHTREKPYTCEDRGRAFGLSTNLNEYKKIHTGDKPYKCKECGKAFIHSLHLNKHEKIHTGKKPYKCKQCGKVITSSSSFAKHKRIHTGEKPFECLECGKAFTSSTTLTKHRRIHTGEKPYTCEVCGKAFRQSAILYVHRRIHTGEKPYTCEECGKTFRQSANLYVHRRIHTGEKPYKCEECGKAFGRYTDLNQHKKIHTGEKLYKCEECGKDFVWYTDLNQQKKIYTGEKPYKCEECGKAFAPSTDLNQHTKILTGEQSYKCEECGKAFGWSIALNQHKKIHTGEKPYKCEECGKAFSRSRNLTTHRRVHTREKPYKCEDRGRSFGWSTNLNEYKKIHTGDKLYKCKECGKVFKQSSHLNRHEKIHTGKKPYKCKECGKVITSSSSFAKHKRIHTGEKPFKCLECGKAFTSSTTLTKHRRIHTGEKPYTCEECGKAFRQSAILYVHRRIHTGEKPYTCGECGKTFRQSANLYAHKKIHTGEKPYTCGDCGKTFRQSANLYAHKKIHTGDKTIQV
Outline: as §1

Sequence of ZNF721 full-length (Q8TF20 other isoform, or with tags, fused parts or gaps): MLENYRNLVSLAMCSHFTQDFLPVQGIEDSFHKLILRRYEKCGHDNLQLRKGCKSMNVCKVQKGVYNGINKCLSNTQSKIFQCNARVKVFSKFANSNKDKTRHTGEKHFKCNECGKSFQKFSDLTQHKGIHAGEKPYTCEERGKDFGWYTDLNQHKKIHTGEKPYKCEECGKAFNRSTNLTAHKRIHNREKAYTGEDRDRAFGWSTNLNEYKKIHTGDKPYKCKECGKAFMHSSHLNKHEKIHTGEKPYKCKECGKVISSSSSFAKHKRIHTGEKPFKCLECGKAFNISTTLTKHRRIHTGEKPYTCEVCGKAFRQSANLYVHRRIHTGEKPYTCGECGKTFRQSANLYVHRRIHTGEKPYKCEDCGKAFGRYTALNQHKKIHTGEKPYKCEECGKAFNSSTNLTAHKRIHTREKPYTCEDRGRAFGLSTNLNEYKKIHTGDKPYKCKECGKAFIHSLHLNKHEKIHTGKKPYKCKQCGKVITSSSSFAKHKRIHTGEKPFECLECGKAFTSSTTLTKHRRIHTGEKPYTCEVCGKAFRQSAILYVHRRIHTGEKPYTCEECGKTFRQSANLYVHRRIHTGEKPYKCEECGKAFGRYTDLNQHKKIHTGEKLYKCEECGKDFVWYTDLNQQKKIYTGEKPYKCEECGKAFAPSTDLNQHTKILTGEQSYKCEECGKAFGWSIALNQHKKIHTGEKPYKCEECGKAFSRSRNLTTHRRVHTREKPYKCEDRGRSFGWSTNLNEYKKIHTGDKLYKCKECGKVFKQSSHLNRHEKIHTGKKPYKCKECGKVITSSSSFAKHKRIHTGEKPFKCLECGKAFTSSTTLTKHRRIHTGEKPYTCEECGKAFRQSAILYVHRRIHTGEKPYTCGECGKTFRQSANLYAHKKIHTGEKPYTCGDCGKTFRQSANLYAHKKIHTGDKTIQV

| Sequence | binding signal (ZNF721 full-length) [relative 10-mer count] | binding signal (ZNF721 DBD1) [relative 10-mer count] | binding signal (ZNF721 DBD2) [relative 10-mer count] |
| --- | --- | --- | --- |
| CCTCACCCCC | 0.156 | 0.00683 | 0.0018 |
| AAAAAGCAGT | 0.497 | 0.0214 | 0.383 |
| GCTTTTTTCC | 0.267 | 0.0895 | 0.0308 |
| ACCCCCACCC | 0.267 | 0.0108 | 0.0036 |
| GCCACCCCAC | 0.129 | 0.00472 | 0.00491 |
| CCCACCACCA | 0.199 | 0.00784 | 0.00599 |
| AGGAAAAAAG | 0.114 | 0.0333 | 0.0182 |
| ACCACCCACC | 0.242 | 0.00945 | 0.00875 |
| CACGCCCACC | 0.123 | 0.00518 | 0.00947 |
| GGGGGCGGGA | 0.119 | 0.00537 | 0.00144 |
| CCCCCCACCC | 0.415 | 0.0187 | 0.0036 |
| CACCCTCCAC | 0.106 | 0.0056 | 0.00587 |
| GCCCCCCCCA | 0.107 | 0.00261 | 0.00348 |
| CCCCTCCTCC | 0.154 | 0.00794 | 0.00515 |
| CCACCACCCC | 0.455 | 0.0194 | 0.00419 |
| CACCGCCACC | 0.117 | 0.00339 | 0.00384 |
| CCACGACCCC | 0.118 | 0.00344 | 0.003 |
| AGCAGTACCA | 0.118 | 0.0341 | 0.0533 |
| AGGTGGGTGG | 0.149 | 0.00642 | 0.00443 |
